Inconclusive results are not listed. Active and inactive are the calls of the source. Rule for the calls, unless noted: active = hit-call score of the fitted dose curve at least 0.9, where 1 is the maximum; inactive = score below 0.9.
Tests used:
[1] = CCTE_Mundy_HCI_Cortical_Synap_Neur_Matur_NeuriteLength: CCTE's Synaptogenesis and Neurite Maturation Assay in rat cortical cells for Neurite Length, Mundy Lab (AID 2284214)
In short: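 DMSO-normalised neurite length, from high-content imaging of anti-MAP2-stained rat cortical cells fixed at DIV 12. Glia were suppressed with AraC (DIV 5) before chemical exposure from DIV 7.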

[2] = CCTE_Mundy_HCI_Cortical_Synap_Neur_Matur_NeuriteSpotCountPerNeuron: CCTE's Synaptogenesis and Neurite Maturation Assay in rat cortical cells for Neurite Spot Count per Neuron Count, Mundy Lab (AID 2284215)
In short: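 Synapse density is scored as synaptophysin spots along neurites per neuron in fixed rat cortical neurons, measured at DIV 12 after chemical dosing at DIV 7. DMSO is the negative control and activity baseline.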

[3] = CCTE_Mundy_HCI_Cortical_Synap_Neur_Matur_SynapseCount: CCTE's Synaptogenesis and Neurite Maturation Assay in rat cortical cells for Synapse Count, Mundy Lab (AID 2284218)
In short: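 Endpoint: synapses/neuron by HCI (synaptophysin puncta on MAP2-labelled neurites, Hoechst nuclei). Rat primary cortical cells, AraC DIV 5, dosed DIV 7, fixed DIV 12; DMSO negative control.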

[4] = CCTE_Mundy_HCI_Cortical_Synap_Neur_Matur_NeuriteCount: CCTE's Synaptogenesis and Neurite Maturation Assay in rat cortical cells for Neurite Count, Mundy Lab (AID 2284222);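 note: exposure from day 7 to day 12 in vitro with readout at day 12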
In short: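 Rat primary cortical cells; AraC added at DIV 5, chemicals dosed with media change at DIV 7 through DIV 12. MAP2/synaptophysin/Hoechst immunostaining, high-content imaging of neurite number; fitted relative to DMSO.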

[5] = CCTE_Mundy_HCI_Cortical_Synap_Neur_Matur_CellBodySpotCount: CCTE's Synaptogenesis and Neurite Maturation Assay in rat cortical cells for Cell Body Spot Count, Mundy Lab (AID 2284223)
In short: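 Synapse number at neuronal cell bodies was quantified as synaptophysin puncta per neuron in rat cortical cultures exposed from DIV 7 to DIV 12. Values were normalised to DMSO.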

[6] = CCTE_Mundy_HCI_hNP1_Pro_ResponderAvgInten: CCTE's Proliferation Assay in human neuroprogenitor cells, Mundy Lab (AID 2284224; active = hit-call score of the fitted dose curve at least 0.9, where 1 is the maximum;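 note: human neural progenitor cells hNP1 derived from WA09 embryonic stem cells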)
In short: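 Human neuroprogenitors (hNP1, WA09 lineage) receive test chemical after 40 to 44 hours of attachment. A four-hour BrdU pulse begins twenty hours later, followed by fixation and high content imaging; signal is referenced to DMSO controls.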

[7] = UKN2_HCS_IMR90_cell_viability: Viability Assessment in the University of Konstanz (UKN) Leist Lab Neural Crest Cell Migration Assay in human induced IMR90 Pluripotent Stem Cells (UKN2) (AID 2284233);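 note: viability of neural crest cells differentiated from IMR90 iPSC measured by calcein-AM fluorescence imaging; cells exposed to compound for 24 h after a 24 h migration phase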
In short: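 cMINC format, iPSC-derived neural crest (IMR90); 24 h migration (EGF/FGF, N2-S), then 24 h toxicant. Calcein-AM/H-33342 stain 30 min; fluorescence intensity by HCS; DMSO-normalised, bidirectional fitting.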

[8] = CCTE_Mundy_HCI_Cortical_NOG_NeuronCount: CCTE's Neurite Outgrowth Assay in rat cortical cells for Neuron Count, Mundy Lab (AID 2284236; active = hit-call score of the fitted dose curve at least 0.9, where 1 is the maximum;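 note: neurons counted by imaging betaIII-tubulin and Hoechst stained cortical cells; cells exposed to compound for about 48 hours before fixation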)
In short: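 Read-out: neuron number by high-content imaging of betaIII-tubulin (Alexa Fluor-488) and Hoechst-labelled rat primary cortical cells.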

[9] = CCTE_Mundy_HCI_Cortical_NOG_BPCount: CCTE's Neurite Outgrowth Assay in rat cortical cells for Branch Point Count, Mundy Lab (AID 2284237)
In short: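 Measured 50.33 h after dosing, this morphology endpoint uses rat primary cortical cultures labelled for betaIII-tubulin. Branch points are quantified by high-content imaging, with DMSO as negative control and baseline.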

[10] = CCTE_Mundy_HCI_hNP1_Casp3_7: CCTE's Caspase-Glo 3/7 Assay in human neuroprogenitor cells for Apoptosis, Mundy Lab (AID 2284240)
In short: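 Neuroepithelial-lineage stem cells from WA09 embryonic cells were treated with chemicals after 40–44 h of culture. Twenty-four hours later, caspase-3/7 activation was detected luminescently after a 30 min room-temperature reagent step, with DMSO as baseline.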

[11] = CCTE_Mundy_HCI_hNP1_CellTiter: CCTE's Cell Titer-Glo 2 Assay in human neuroprogenitor cells for Viability, Mundy Lab (AID 2284241; active = hit-call score of the fitted dose curve at least 0.9, where 1 is the maximum)
In short: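 Measures ATP content in human neural progenitors derived from WA09 embryonic cells. Read-out at 26.5 hours after dosing, with DMSO serving as the negative control and baseline.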

[12] = IUF_NPC2c_oligodendrocyte_migration_120hr: Leibniz Research Institute for Environmental Medicine (IUF) 120-hour Neural Progenitor Cell Migration Assay for Oligodendrocyte Migration (NPC2c) (AID 2284297);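 note: O4-positive oligodendrocyte migration distance divided by radial glia migration distance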
In short: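 Primary hNPC spheres migrating on extracellular matrix, exposed five days to a 7-point dilution series with solvent control. Oligodendrocyte migration was scored by high-content imaging of O4 immunostaining and expressed relative to radial glia distance.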

[13] = IUF_NPC2a_radial_glia_migration_120hr: Leibniz Research Institute for Environmental Medicine (IUF) 120-hour Neural Progenitor Cell Migration Assay for Radial Glia Migration (NPC2a) (AID 2284298)
In short: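 In this multiplexed test, fetal hNPC spheres migrate radially on poly-D-lysine/laminin in N2 medium (37C, 5% CO2, pH 7.2-7.6) under continuous compound exposure over five days. Migration is scored at 120 h from automated Hoechst nuclear imaging.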

[14] = IUF_NPC2a_radial_glia_migration_72hr: Leibniz Research Institute for Environmental Medicine (IUF) 72-hour Neural Progenitor Cell Migration Assay for Radial Glia Migration (NPC2a) (AID 2284299)
In short: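 Spheres of human primary neural progenitors migrate on poly-D-lysine/laminin under compound exposure at 37C, 5% CO2. The 72 h radial glia migration distance comes from brightfield images, measured manually.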

[15] = IUF_NPC2b_neuronal_migration_120hr: Leibniz Research Institute for Environmental Medicine (IUF) 120-hour Neural Progenitor Cell Migration Assay for Neuron Migration (NPC2b) (AID 2284300)
In short: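 Neurons identified by TUBB3 immunostaining and Hoechst nuclei; migration distance measured automatically on fixed wells at 120 h, normalized to glia migration. Exposure spanned five days of differentiation in N2 medium, seven test concentrations.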

[16] = IUF_NPC3_neuronal_differentiation_120hr: Leibniz Research Institute for Environmental Medicine (IUF) 120-hour Neuronal Differentiation Assay (NPC3) (AID 2284301)
In short: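 Neuronal differentiation of primary human neural progenitors measured by high-content imaging: percent TUBB3+ of Hoechst+ nuclei within migrated area at 120 h, seven-point serial dilution plus solvent control, gain or loss relative to DMSO.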

[17] = IUF_NPC4_neurite_length_120hr: Leibniz Research Institute for Environmental Medicine (IUF) 120-hour Neuronal Morphology Assay for Neurite Length (NPC4) (AID 2284302)
In short: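 Neurons from differentiating human fetal neural progenitor spheres are scored for average neurite length after five days of compound exposure. Fitting uses DMSO as negative control.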

[18] = IUF_NPC4_neurite_area_120hr: Leibniz Research Institute for Environmental Medicine (IUF) 120-hour Neuronal Morphology Assay for Neurite Area (NPC4) (AID 2284305; active = hit-call score of the fitted dose curve at least 0.9, where 1 is the maximum)
In short: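 Endpoint at 120 h: automated imaging of TUBB3/Hoechst-stained differentiating human neural progenitor spheres, neurite area per neuron from skeletonization. DMSO solvent control, not above 0.1%, set the baseline; medium was half-replaced on day 3.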

[19] = IUF_NPC2-5_cytotoxicity_72hr: Cytotoxicity Assessment at 72 hours in the Leibniz Research Institute for Environmental Medicine (IUF) Neural Progenitor Cell Migration and Differentiation Assay for Cytotoxicity (NPC2-5) (AID 2284306; active = hit-call score of the fitted dose curve at least 0.9, where 1 is the maximum;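 note: LDH release into supernatant measured by resorufin fluorescence marking membrane damage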)
In short: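 Primary human neural progenitor spheres migrate and differentiate on laminin. Compound is present from the start of differentiation, with DMSO kept at or below 0.1%. At 72 h, supernatant LDH is quantified fluorometrically, with values fitted in the positive direction.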

[20] = IUF_NPC2-5_cell_number_120hr: Cell Number Assessment at 120 hours in the Leibniz Research Institute for Environmental Medicine (IUF) Neural Progenitor Cell Migration and Differentiation Assay (NPC2-5) (AID 2284308);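 note: count of Hoechst-stained nuclei in migration zone around plated human neural progenitor spheres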
In short: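 Cell number is taken as all Hoechst-positive nuclei detected in the area into which cells migrate out of the sphere, scored at 120 h and referenced to DMSO solvent control, which was kept at no more than 0.1%.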

[21] = IUF_NPC2-5_viability_120hr: Viability Assessment at 120 hours in the Leibniz Research Institute for Environmental Medicine (IUF) Neural Progenitor Cell Migration and Differentiation Assay (NPC2-5) (AID 2284312)
In short: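 Human fetal (GW 16-19) neural progenitor spheres of 0.3 mm were plated on poly-D-lysine/laminin in N2 differentiation medium and exposed from day 0 for 120 h, with half-medium refresh at day 3. Viability was read as alamar blue resazurin-to-resorufin fluorescence against DMSO.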

[22] = CCTE_Mundy_HCI_iCellGluta_NOG_NeuriteLength: CCTE's Neurite Outgrowth Assay in iCellGluta cells for Neurite Length, Mundy Lab (AID 2284318; active = hit-call score of the fitted dose curve at least 0.9, where 1 is the maximum)
In short: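 Automated high-content imaging of betaIII-tubulin (Alexa Fluor-488) and Hoechst-stained cells gave neurite length, normalized to the DMSO baseline.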

[23] = IUF_NPC1_cytotoxicity_72hr: Cytotoxicity Assessment at 72 hours in the Leibniz Research Institute for Environmental Medicine (IUF) Neural Progenitor Cell Proliferation Assay (NPC1) (AID 2284332; active = hit-call score of the fitted dose curve at least 0.9, where 1 is the maximum;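 note: rising LDH signal means more cytotoxicity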)
In short: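 Readout is fluorescence from LDH-dependent resazurin conversion, sampled from culture medium after compound contact lasting 72 h. Each well holds one 0.25-0.35 mm human progenitor sphere kept at 37C, 5% CO2 with EGF and FGF.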

[24] = CCTE_Mundy_HCI_iCellGluta_NOG_NeuronCount: CCTE's Neurite Outgrowth Assay in iCellGluta cells for Neuron Count, Mundy Lab (AID 2284340; active = hit-call score of the fitted dose curve at least 0.9, where 1 is the maximum;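 note: cells fixed about 48 h after compound addition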)
In short: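 Neuron count read by automated high-content imaging of Hoechst 33342 and betaIII-tubulin/Alexa Fluor-488 labelling in human iPSC glutamatergic neurons. Activity fitted relative to DMSO.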

Measured: outcome

CC(C)c1nn(C(=O)NC(C)(C)C)c(=O)n1N
inactive: [1] | [2] | [3] | [4] | [5] | [6] | [7] | [8] | [9] | [10] | [11] | [12] | [13] | [14] | [15] | [16] | [17] | [18] | [19] | [20] | [21] | [22] | [23] | [24]
